# Test results from PubChem BioAssay (NCI).
# Where “and” joins values, the source holds several entries; their conditions need not be identical. Equal entries are not always repeated. The panel holds about 83,000 compounds, 20% with a hit somewhere; the sample as a whole holds those more often.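 Activity criterion: percent growth below 10, measured after cells in 96-well plates were exposed to a single compound concentration for 48 hours.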 Calls of active or inactive are those of the source.
# Legend:
# Experiment in all cases: NCI-60 one-dose screen, 48 h (100 = growth as untreated, 0 = no growth, -100 = all killed)
# Details in all cases: 10 µM unless noted
# [1] = tested on: NCI-H23 lung
# [2] = tested on: NCI-H226 lung
# [3] = tested on: NCI-H322M lung
# [4] = tested on: NCI-H460 lung
# [5] = tested on: HOP-92 NSCLC
# [6] = tested on: NCI-H522 lung
# [7] = tested on: A549/ATCC NSCLC
# [8] = tested on: 786-0 renal
# [9] = tested on: COLO 205 colon
# [10] = tested on: HOP-62 NSCLC
Compound,growth [1],growth [2],growth [3],growth [4],growth [5],growth [6],growth [7],growth [8],growth [9],growth [10]
C=C(CNCCc1ccc(O)cc1)[C@@H]1CC[C@]2(CO)CC[C@]3(C)[C@H](CC[C@@H]4[C@@]5(C)CCC(NCCc6ccc(O)cc6)C(C)(C)[C@@H]5CC[C@]43C)[C@@H]12 (some centres not stated),-78.2% (active),-61% (active),-90.6% (active),-79.4% (active),-88.4% (active),-73.1% (active),-82.4% (active),-89.9% (active),-91.1% (active),
[2H]C([2H])([2H])Oc1cccc(/C=C/C(=O)/C=C(/C=C/c2cccc(OC([2H])([2H])[2H])c2OC([2H])([2H])[2H])OB(F)F)c1OC([2H])([2H])[2H],69.9% (inactive),95.4% (inactive),106% (inactive),96.9% (inactive),102% (inactive),56.9% (inactive),93.4% (inactive),85.2% (inactive),55.2% (inactive),
CN(Cc1ccccc1)c1nc(Cl)c(C2CC(c3ccc4c(c3)OCO4)=NN2c2cc(Cl)cc(Cl)c2)s1 (configuration not stated),96.2% (inactive),102% (inactive),99.9% (inactive),103% (inactive),99% (inactive),94.2% (inactive),90.7% (inactive),90% (inactive),93.6% (inactive),
OCCN1CCN(c2cc(-c3cccc(OC(F)(F)F)c3)nc3ccc(N4CCCC4)cc23)CC1,74.4% (inactive),70.1% (inactive),80% (inactive),11.3% (inactive),34.1% (inactive),66.4% (inactive),36.2% (inactive),63.1% (inactive),-18.8% (active),
O=C(/C=C/c1ccc(Cl)s1)c1ccc(Cl)s1,89.4% (inactive) and 110% (inactive),91.4% (inactive) and 102% (inactive),97.4% (inactive),101% (inactive) and 115% (inactive),79.3% (inactive) and 105% (inactive),70.1% (inactive) and 87.1% (inactive),96.8% (inactive),79.7% (inactive) and 94.8% (inactive),112% (inactive) and 122% (inactive),
CCOC(=O)c1ccc(Nc2ncnc3c2cnn3-c2cccc(F)c2)cc1,110% (inactive),94.6% (inactive),102% (inactive),102% (inactive),90.6% (inactive),91.9% (inactive),102% (inactive),104% (inactive),113% (inactive),
COc1ccc(-c2nc(Cl)c3c(C)nn(-c4ccc(F)cc4)c3n2)cc1,97.1% (inactive),103% (inactive),105% (inactive),108% (inactive),101% (inactive),97.3% (inactive),90.4% (inactive),105% (inactive),110% (inactive),
O=C1C=C(Nc2ccccc2)c2ncccc2C1=O,-43.1% (active),-46.6% (active),-97.5% (active),-69.4% (active),-79.9% (active),-75.3% (active),-49% (active),-91.9% (active),-76.6% (active),
Clc1ccc2c(NCCN3CCN(c4ccnc(N5CCCC5)n4)CC3)ccnc2c1,56.8% (inactive),80.3% (inactive),44.3% (inactive),16.7% (inactive),23.3% (inactive),45% (inactive),24.6% (inactive),29.4% (inactive),-46.5% (active),
COc1ccc(Oc2nc(Nc3ccc(N4CCOCC4)cc3)ncc2NC(=O)c2cc(OC)cc(OC)c2)cc1,101% (inactive),71.2% (inactive),96.7% (inactive),95.5% (inactive),70.7% (inactive),58.2% (inactive),82.4% (inactive),66.5% (inactive),64.5% (inactive),
Cc1ccc(C(=O)N(CCCN)[C@@H](c2nc3cc(Cl)ccc3c(=O)n2Cc2ccccc2)C(C)C)cc1,8.15% (active),22.6% (inactive),-9.48% (active),-72.4% (active),-16.3% (active),-45.9% (active),-40% (active),-13.7% (active),-72.3% (active),
CONC1=Nc2cc(NC(N)=NCc3ccccc3)c(N(C)C3CCCCC3)cc2OC1,68.3% (inactive),67.3% (inactive),87% (inactive),59.7% (inactive),35.4% (inactive),59.3% (inactive),78.7% (inactive),71.2% (inactive),-36.1% (active),
O=Nc1ccc(NO)c2ccccc12,90.6% (inactive) and 68.3% (inactive),,97.8% (inactive) and 96.2% (inactive),94.6% (inactive) and 105% (inactive),95.1% (inactive) and 92.9% (inactive),93.3% (inactive) and 69.5% (inactive),106% (inactive) and 27.5% (inactive),104% (inactive) and 96.9% (inactive),101% (inactive) and 85.1% (inactive),103% (inactive) and 90.5% (inactive)
COc1ccc(N2CCN(S(=O)(=O)c3oc(-c4ccccc4)nc3C#N)CC2)cc1,57.3% (inactive),64.5% (inactive),97.6% (inactive),94.8% (inactive),101% (inactive),25.2% (inactive),99.4% (inactive),85.5% (inactive),80% (inactive),
CCOc1ccc(N2C(N)=NC(N)=NC2(C)C)cc1,47.6% (inactive) and 83.8% (inactive),,45.2% (inactive) and 99.4% (inactive),13.7% (inactive) and 104% (inactive),10.3% (inactive) and 72.5% (inactive),-7.67% (active) and 90.1% (inactive),19.5% (inactive) and 44.8% (inactive),56.5% (inactive) and 84.2% (inactive),-32.6% (active) and 83% (inactive),26.6% (inactive) and 84.5% (inactive)
CCCN1C(=O)/C(=c2\sc3n(c2=O)NC2C(N=3)N(CC)C(=O)N2CC)c2ccccc21 (configuration not stated),38.8% (inactive),69.3% (inactive),55% (inactive),18.5% (inactive),,11.9% (inactive),42% (inactive),53.3% (inactive),23% (inactive),
O=[N+]([O-])c1ccc2[nH]c3nccc(NCc4cccc(Cl)c4)c3c2c1,82.3% (inactive),83.9% (inactive),77.8% (inactive),26.8% (inactive),92.5% (inactive),50.3% (inactive),58.8% (inactive),76.4% (inactive),68.1% (inactive),
O=C1/C(=C/c2ccccc2[N+](=O)[O-])Cc2ccccc21,22.6% (inactive) and 59.2% (inactive),19.4% (inactive),65.2% (inactive) and 71.3% (inactive),7.04% (active) and 23.6% (inactive),51.9% (inactive) and 77.4% (inactive),-88.7% (active) and -87.5% (active),41.4% (inactive) and -6.77% (active),45% (inactive) and 26.5% (inactive),-74.9% (active) and 18.5% (inactive),
C=C1C(=O)O[C@H]2[C@H]1CC/C(COC(=O)NCCCCNC(=O)OC/C1=C/CC[C@@]3(C)O[C@H]3[C@H]3OC(=O)C(=C)[C@@H]3CC1)=C\CC[C@@]1(C)O[C@@H]21,38.3% (inactive),53.2% (inactive),98.5% (inactive),102% (inactive),,-61.4% (active),94.9% (inactive),22.7% (inactive),-43.4% (active),
Cc1ccc(S(=O)(=O)OC[C@@]2(C)CC[C@]3(C)CC[C@]4(C)C(=C3C2)C=C[C@@H]2[C@@]3(C)CCCNC(C)(C)[C@@H]3CC[C@]24C)cc1,59.2% (inactive),66.8% (inactive),26.9% (inactive),-65.4% (active),28.6% (inactive),-47.1% (active),-38.2% (active),-90.7% (active),-78% (active),
Cc1ccc(-c2nc3nc(-c4ccc(Br)cc4)nc(N4CCCNCC4)c3o2)cc1,97.9% (inactive),103% (inactive),68.9% (inactive),-73% (active),91.7% (inactive),72.6% (inactive),-74.7% (active),-90.6% (active),-49% (active),
O=C(NCc1ccc(Cn2c(=O)sn(-c3ccc(Cl)cc3)c2=O)cc1)OCc1ccc2c(Cl)cc(Cl)c(O)c2n1,44.1% (inactive),56.9% (inactive),45.7% (inactive),21.7% (inactive),64.7% (inactive),68.8% (inactive),30.5% (inactive),55.8% (inactive),109% (inactive),
Nc1ccccc1SC(CC(=O)c1ccccc1)c1ccc([N+](=O)[O-])cc1 (configuration not stated),93.2% (inactive) and 84.7% (inactive),,107% (inactive) and 83.8% (inactive),103% (inactive) and 105% (inactive),71.4% (inactive),96.9% (inactive) and 76.4% (inactive),93.9% (inactive) and 82% (inactive),106% (inactive) and 93.3% (inactive),91.6% (inactive) and 102% (inactive),106% (inactive) and 102% (inactive)
N#Cc1c(-c2cccc(F)c2)cc(-c2cccnc2)[nH]c1=O,105% (inactive),101% (inactive),101% (inactive),109% (inactive),110% (inactive),90.1% (inactive),101% (inactive),97.6% (inactive),108% (inactive),
Nc1nc(N)c2c(n1)NC(c1cccc(Nc3ccnc4cc(C(F)(F)F)ccc34)c1)CC(c1ccc(F)cc1)=N2 (configuration not stated),70.4% (inactive),80% (inactive),86.4% (inactive),18% (inactive),31.6% (inactive),48.2% (inactive),40.1% (inactive),60.4% (inactive),29.1% (inactive),
C#Cc1cc(C(=O)Nc2ccc(CN3CCN(C)CC3)c(C(F)(F)F)c2)ccc1C,88.2% (inactive),83.6% (inactive),88.5% (inactive),71.6% (inactive),58.5% (inactive),96.1% (inactive),70.8% (inactive),52.2% (inactive),56.3% (inactive),
